FLuc inh-1: Firefly luciferase inhibition profiling of diverse chemical library using quantitative high-throughput screening; AID 1347043, 2019; purified P. pyralis luciferase, luminescence, biochemical; actives 2.5% (n = 76,000); Potency, µM (titrated, usually from 115 µM), hits mostly inhibitors; Luciferin 4-monooxygenase (Photinus pyralis), P08659; note: % is set by controls: 0 for no effect and ±100 for the full control effect; nearly all actives have a fitted effect of over 65% in size
Target sequence (P08659 whole entry, looked up): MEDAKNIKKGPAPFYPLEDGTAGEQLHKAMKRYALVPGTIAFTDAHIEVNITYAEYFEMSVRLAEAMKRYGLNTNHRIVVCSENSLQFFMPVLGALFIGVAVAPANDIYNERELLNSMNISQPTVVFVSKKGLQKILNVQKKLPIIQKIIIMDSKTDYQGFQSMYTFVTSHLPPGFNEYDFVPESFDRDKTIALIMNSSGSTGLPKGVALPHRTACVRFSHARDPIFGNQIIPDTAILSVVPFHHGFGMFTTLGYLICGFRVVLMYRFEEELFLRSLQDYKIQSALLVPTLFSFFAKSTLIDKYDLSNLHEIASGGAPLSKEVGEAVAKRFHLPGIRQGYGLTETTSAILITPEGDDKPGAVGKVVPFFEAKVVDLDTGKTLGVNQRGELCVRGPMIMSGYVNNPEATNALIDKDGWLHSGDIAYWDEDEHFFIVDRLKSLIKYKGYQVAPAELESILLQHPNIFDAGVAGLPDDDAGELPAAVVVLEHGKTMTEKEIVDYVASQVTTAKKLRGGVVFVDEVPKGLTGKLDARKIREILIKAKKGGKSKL
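FLuc 10nM, D-luciferin 10uM, ATP 10uM, Mg acetate 10mM, Tris acetate pH 7.5, Tween/BSA; cpd qHTS; enzyme added last; CCD luminescence.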
HEK cytotox: Cytotoxic Profiling in HEK 293 Cell Line of Diverse Libraries Using Quantitative High-Throughput Screening; HEK 293 viability, ATP luminescence (CellTiter-Glo), 48-72 h; Potency, µM (doses to about 115 µM), without a hit: at the highest dose activity change, negative = cytotoxicity, hits mostly inhibitors; actives 6.6% (n = 94,000); note: % is set by controls: 0 for no effect and ±100 for the full control effect; nearly all actives have a fitted effect of over 60% in size
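ATP-coupled CellTiter-Glo luminescence served as viability read-out, recorded 10 min after reagent addition at room temperature. HEK 293 cells, 250 cells/well, had been incubated with pintool-transferred compound for 48 or 72 hr at 37 degree Celsius.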
NIH3T3 tox: Cytotoxic Profiling in NIH 3T3 Cell Line of Diverse Libraries Using Quantitative High-Throughput Screening. NIH 3T3 viability, CellTiter-Glo ATP luminescence, 48-72 h. Potency, µM (titrated, usually from 96.7 µM), for the others: top-dose activity change, negative = cytotoxicity, hits mostly inhibitors. actives 4.3% (n = 94,000); note: % is set by controls: 0 for no effect and ±100 for the full control effect; nearly all actives have a fitted effect of over 55% in size
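Cytotoxicity was measured by CellTiter-Glo ATP luminescence after 48 or 72 h compound exposure at 37 °C. Mouse NIH 3T3 fibroblasts were seeded at 400 cells/well and dosed by 23 nL pin transfer.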
NPR1 antag: Natriuretic polypeptide receptor (hNpr1) antagonism - Primary qHTS. actives 1.6% (n = 76,000). Potency, µM (highest dose often 46.3 µM), for inactives: at the top dose activity change, negative = inhibition, hits mostly inhibitors. Atrial natriuretic peptide receptor 1 (Homo sapiens), P16066. HEK293 hNpr1 GloSensor cGMP, ANP-stimulated luminescence; calls by dose curve; note: % is set by controls: 0 for no effect and ±100 for the full control effect; nearly all actives have a fitted effect of over 60% in size
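HEK293 cells stably expressing human Npr1 and cGMP GloSensor pGS-40F, loaded 2 h with 2% GloSensor reagent, given compound 30 min at room temperature. Luminescence read before and 20 min after 0.1 nM hNppA.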
FLuc SDR no ATP: Firefly luciferase (FLuc-C-HiBiT) SDR gain of signal screen - without ATP. shares compounds with FLuc inh-1. Purified FLuc-C-HiBiT, Nano-Glo HiBiT luminescence, no ATP. Potency, µM (doses to about 32.7 µM), without a hit: at the highest dose activation (signal gain), most hits filed as activators. actives 7.8% (n = 1,300). AID 1963318, 2024; note: nearly all actives have a fitted effect of over 55% in size
FLuc SDR ATP: Firefly luciferase (FLuc-C-HiBiT) SDR gain of signal screen - plus ATP; shares compounds with FLuc inh-1; purified FLuc-C-HiBiT + ATP, HiBiT complementation luminescence; Potency, µM (doses to about 32.7 µM), for inactives: at the highest dose activation (gain of signal), most hits filed as activators; actives 8.7% (n = 1,300); AID 1963319, 2024;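 note: signal reports ligand binding via conformational change of the enzyme rather than luciferase catalysis; % of control where 0% means no effect; nearly all actives have a fitted effect of over 55% in size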
FLuc inh-2: Firefly luciferase (FLuc-C-HiBiT) enzymatic inhibition screen - Functional assay; shares compounds with FLuc inh-1; purified FLuc-C-HiBiT enzyme, luciferin luminescence; Potency, µM (top dose mostly 32.7 µM), for inactives: at the top dose activity change, negative = inhibition, actives largely listed as inhibitors; actives 42% (n = 1,300); AID 1963320, 2024; note: % is set by controls: 0 for no effect and ±100 for the full control effect; nearly all actives have a fitted effect of over 70% in size
* marks the source's active call; other numbers are inactive results; [ ] = dose if it differs, or a comment. This is a sample that favours compounds with a hit; in the whole collection about 11% have one here. Unless noted, calls come from the whole dose curve; as a rule, active = well fitted curve in the direction sought with a large enough effect; inconclusive = small, poorly fitted or top-dose-only effect, or another doubt; inactive = no such curve, though single readings can be large; an effect the other way counts as inactive or inconclusive. Potency is the fitted concentration of half-maximal effect.

CC1CCCN(c2ncnc3c2cnn3-c2ccccc2)C1 (stereo not drawn) was read as FLuc SDR no ATP 2.48µM*, FLuc SDR ATP inconclusive and FLuc inh-2 0.442µM*.
`Cn1cnc(S(=O)(=O)N2CCC(OCc3noc(C4CCCO4)n3)CC2)c1` (stereo not drawn) gave HEK cytotox -4.9% and NIH3T3 tox 0.4%.
COc1ccccc1-c1cc(C(=O)N2CCCC2)nn2cccc12 was read as HEK cytotox -21.0% and NIH3T3 tox 0.9%.
Screening CN(c1ccc(NC(=O)Nc2ccc(OC(F)(F)F)cc2)cc1)c1ccnc(Nc2cccc(S(N)(=O)=O)c2)n1 returned FLuc SDR no ATP 16.0%, FLuc SDR ATP 8.9% and FLuc inh-2 2.0%.
Cc1ccc(C2Cn3nnc(C(=O)N4CCC(C(=O)NCc5ccncc5)CC4)c3CO2)cc1 (stereo not drawn) was read as FLuc inh-1 14.1µM*, HEK cytotox 1.0%, NIH3T3 tox -28.6%, NPR1 antag -3.5%, FLuc SDR no ATP 7.4%, FLuc SDR ATP inconclusive and FLuc inh-2 inconclusive.
For O=C(Nc1nn(-c2cccc(F)c2)c2cccc(N3CCOCC3)c12)C1CCC1 the results were FLuc inh-1 7.94µM*, HEK cytotox 44.7µM*, NIH3T3 tox inconclusive, NPR1 antag inconclusive, FLuc SDR no ATP inconclusive, FLuc SDR ATP 11.3% and FLuc inh-2 inconclusive.
For CC(Cc1cnccn1)Nc1ccc(-c2nc(-c3cccc(Cl)c3)no2)cn1 (stereo not drawn) the results were FLuc inh-1 3.55µM*, HEK cytotox inconclusive, NIH3T3 tox inconclusive, NPR1 antag inconclusive, FLuc SDR no ATP 13.6%, FLuc SDR ATP 15.8% and FLuc inh-2 inconclusive.
`Cn1nc(C2CCCN(C(=O)CCC3CCCC3)C2)n(Cc2ccccc2)c1=O` (stereo not drawn) gave HEK cytotox -21.2% and NIH3T3 tox inconclusive.
For CN(C)C[C@H]1O[C@H](Cc2cc(-c3ccccc3)on2)CC[C@@H]1O the results were FLuc inh-1 inactive, HEK cytotox -29.6%[172 µM], NIH3T3 tox -7.4%[174 µM] and NPR1 antag -21.4%[70.6 µM].
Screening Nc1ccc(-c2nc3ccccc3s2)cc1 returned FLuc SDR no ATP inconclusive, FLuc SDR ATP inconclusive and FLuc inh-2 1.76µM*.
For CC(=O)N1CCN(C(=O)c2cccc(-c3ccccn3)c2)CC1 the results were HEK cytotox -24.0%[172 µM] and NIH3T3 tox -7.1%[138 µM].
For NC(=O)CC1CCN(c2ncnc3c2cnn3-c2ccccc2)CC1 the results were FLuc SDR no ATP 10.3%, FLuc SDR ATP 11.0% and FLuc inh-2 -18.4%.
`Cc1ccc(CC(=O)N2CCN(c3cc(-c4cccs4)[nH]n3)CC2)cc1` gave FLuc inh-1 inactive, HEK cytotox inconclusive, NIH3T3 tox inconclusive and NPR1 antag -21.2%.
c1ccc(-c2noc(-c3ccc(OC4CNC4)cc3)n2)cc1 was read as FLuc inh-1 0.708µM*, HEK cytotox 25.1µM*, NIH3T3 tox 22.4µM*, NPR1 antag 8.91µM*, FLuc SDR no ATP inconclusive, FLuc SDR ATP inconclusive and FLuc inh-2 2.79µM*.
Cc1ccc(C2Cn3nnc(C(=O)N4CCC(C(=O)NC5CC5)CC4)c3CO2)cc1 (stereo not drawn) was read as FLuc inh-1 10µM*, HEK cytotox -4.7%, NIH3T3 tox -17.5%, NPR1 antag -3.4%, FLuc SDR no ATP 12.1%, FLuc SDR ATP inconclusive and FLuc inh-2 inconclusive.
O=C(NCCC1CCN(C(=O)Nc2cc(F)cc(F)c2)CC1)c1ccc(F)cc1 was read as FLuc inh-1 14.1µM*, HEK cytotox inconclusive, NIH3T3 tox inconclusive, NPR1 antag -22.5%, FLuc SDR no ATP 16.8%, FLuc SDR ATP 11.4% and FLuc inh-2 -17.7%.
For Cc1ccc2sc(-c3ccc(N)cc3)nc2c1 the results were FLuc SDR no ATP 3.13µM*, FLuc SDR ATP inconclusive and FLuc inh-2 0.279µM*.
`COc1ccc(CN2CCOc3nc(-c4ccc(O)c(F)c4)ncc3C2=O)cc1` gave FLuc inh-1 inconclusive, HEK cytotox inconclusive, NIH3T3 tox inconclusive and NPR1 antag 0.4%[70.6 µM].
Screening COCCN1CCNc2cc(-c3cccc(N(C)C)c3)ncc2C1 returned FLuc SDR no ATP 30.6%[49.3 µM], FLuc SDR ATP inconclusive and FLuc inh-2 16.1µM*.
Screening CC(C)(C)c1ccc(C(=O)Nc2ccc(C(O)[C@H]3COCC(=O)N3Cc3ccccc3)cc2)cc1 (stereo partly drawn) returned FLuc inh-1 11.2µM*, HEK cytotox inconclusive, NIH3T3 tox 22.4µM*, NPR1 antag inconclusive, FLuc SDR no ATP 15.2%, FLuc SDR ATP 10.4% and FLuc inh-2 -15.1%.
`Cc1cccc(-c2ccc3c(c2)C(=O)N2CC[C@H](NS(=O)(=O)c4cccs4)[C@H]2C(=O)N3)c1C` gave FLuc inh-1 inactive, HEK cytotox inconclusive, NIH3T3 tox inconclusive and NPR1 antag -21.7%.
Screening CCS(=O)(=O)c1ccccc1C(=O)Nc1ccc(-c2nc3ccccc3s2)cc1 returned FLuc SDR no ATP 19.5%, FLuc SDR ATP 8.4% and FLuc inh-2 -9.3%.
Screening O=C(COc1ccccc1)Nc1nnc(S(=O)(=O)Nc2ccccc2)s1 returned FLuc SDR no ATP 12.6%, FLuc SDR ATP 7.6% and FLuc inh-2 inconclusive.
For O=C(Cc1ccccc1)N1CCCCCC1c1nnc(-c2ccccc2)o1 (stereo not drawn) the results were HEK cytotox inconclusive and NIH3T3 tox -19.9%.
For CNc1ccc(-c2nc3ccccc3s2)cc1 the results were FLuc SDR no ATP 1.76µM*, FLuc SDR ATP 1.11µM* and FLuc inh-2 0.0785µM*.
For COc1cccc(CN2CC3(C2)C(=O)N(Cc2ccccc2Cl)C(=O)[C@@H]2C[C@@H](O)CN23)c1 the results were FLuc inh-1 inactive, HEK cytotox inconclusive, NIH3T3 tox inconclusive and NPR1 antag -1.3%.
COc1ccc(OC)c(C2CCN(c3ncncn3)C2)c1 (stereo not drawn) was read as FLuc inh-1 inactive, HEK cytotox inconclusive, NIH3T3 tox inconclusive and NPR1 antag 3.6%.
Screening COc1ccccc1-n1cnc2cccnc21 returned FLuc inh-1 inactive, HEK cytotox inconclusive, NIH3T3 tox inconclusive and NPR1 antag 0.0%[70.6 µM].
For Cc1ccc(Cl)cc1-n1nnc(-c2nsc(NC(=O)c3ccccc3Cl)n2)c1C the results were FLuc SDR no ATP 10.8%, FLuc SDR ATP 8.7% and FLuc inh-2 -5.6%.

Assay outcomes deposited in PubChem BioAssay by National Center for Advancing Translational Sciences (NCATS).
